Measured values published in ChEMBL document CHEMBL4513141, “CO-ADD screening of NIH (USA) - Clinical Collection” (2021).
Potency and affinity values are given separately.

Each molecule was assayed on Escherichia coli. Conditions: Concentration 20 uM; ASSAY_TEST Inhibition of Bacterial Growth; detection method Absorption (OD600); MEDIA CAMHB; plate type 384well; NBS; CORNING #3640; time 18 hr.

**Q.** For `OC[C@H]1O[C@@H](Oc2cc(O)cc(/C=C/c3ccc(O)cc3)c2)[C@H](O)[C@@H](O)[C@@H]1O` [PICEID], which Inhibition is on record?
**A.** The Inhibition was 8.13%.

**Q.** Which Inhibition does the source give for `OCCN(CCO)c1nc(N2CCCCC2)c2nc(N(CCO)CCO)nc(N3CCCCC3)c2n1` [DIPYRIDAMOLE] here?
**A.** The Inhibition was 7.34%.

**Q.** `O=[N+]([O-])c1cccc2cn[nH]c12` [7-NITROINDAZOLE] was tested. Which Inhibition did it give?
**A.** The Inhibition was 6.38%.

**Q.** Which Inhibition does the source give for `CCC(=O)O[C@]1(C(=O)SCF)[C@H](C)C[C@H]2[C@@H]3C[C@H](F)C4=CC(=O)C=C[C@]4(C)[C@@]3(F)[C@@H](O)C[C@@]21C` [FLUTICASONE PROPIONATE] here?
**A.** The Inhibition was 6.95%.

**Q.** With `CCOC(=O)[C@H](CCc1ccccc1)N[C@@H](C)C(=O)N1[C@H](C(=O)O)C[C@@H]2CCC[C@@H]21` as the molecule, how does the Inhibition read?
**A.** The Inhibition was 1.83%.

**Q.** For `O=C1C(CC[S+]([O-])c2ccccc2)C(=O)N(c2ccccc2)N1c1ccccc1` (stereo not drawn) [SULFINPYRAZONE], which Inhibition is on record?
**A.** Its Inhibition is 6.57%.

**Q.** How did the Inhibition turn out when `CCOC(=O)C1=C(C)NC(C)=C(C(=O)OC)C1c1cccc(Cl)c1Cl` (stereo not drawn) [FELODIPINE] was run?
**A.** The Inhibition was 4.41%.

**Q.** With `COC(=O)CCc1ccc(OCC(O)CNC(C)C)cc1.Cl` (stereo not drawn) [ESMOLOL HYDROCHLORIDE] as the molecule, how does the Inhibition read?
**A.** Its Inhibition is -0.36%.
